Source: ChEMBL document CHEMBL3433997, “St. Jude Leishmania screening dataset” (2016)

These molecules were tested against Solute carrier family 2, facilitated glucose transporter member 1 (Homo sapiens) (UniProt P11166) (assay: ST_JUDE_LEISH: Cytotoxicity at 2uM final concentration against transgenic Leishmania Mexicana promastigotes LmGLUT1 that are glucose transport deficient and complemented with the human glucose transporter GLUT1. Activity is measured by DNA content using SYBR green in vitro).
Chain of Solute carrier family 2, facilitated glucose transporter member 1 (Homo sapiens) (P11166 whole entry): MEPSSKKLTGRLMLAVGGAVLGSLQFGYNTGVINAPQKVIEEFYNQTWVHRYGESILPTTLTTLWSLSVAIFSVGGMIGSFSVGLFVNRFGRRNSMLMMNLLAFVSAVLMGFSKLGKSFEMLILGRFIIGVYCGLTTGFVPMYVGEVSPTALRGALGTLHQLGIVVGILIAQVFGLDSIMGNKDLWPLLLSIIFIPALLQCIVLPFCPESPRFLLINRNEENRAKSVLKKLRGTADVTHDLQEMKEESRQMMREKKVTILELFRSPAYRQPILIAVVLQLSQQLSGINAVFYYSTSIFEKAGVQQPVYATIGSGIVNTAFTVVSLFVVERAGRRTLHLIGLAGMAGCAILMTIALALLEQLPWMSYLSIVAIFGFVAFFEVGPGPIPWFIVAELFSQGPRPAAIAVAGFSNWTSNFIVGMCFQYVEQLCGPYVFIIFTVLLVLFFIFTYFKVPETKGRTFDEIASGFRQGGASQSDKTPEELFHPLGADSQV
Assay type: functional
Molecule `O=C(Nc1cccc(CN2CCCN(Cc3cccc(Cl)c3)CC2)c1)c1ccc(Br)cc1` has an inhibition of 7.66%.
For `COc1cc2nc(N3CCC(CNC(=O)c4ccc(-c5ccc(Cl)cc5)cc4)CC3)nc(N)c2cc1OC`, the inhibition was 9.23%.
With `O=C(NCc1cccc(C(F)(F)F)c1)c1ccc(-c2nc3cc(F)c(F)cc3[nH]2)cc1` the inhibition was 1.11%.
With `CCOC(=O)N1CCN(CCCCNc2c3ccc(Cl)cc3nc3ccc(OC)cc23)CC1` the inhibition was 10.8%.
Work on `O=C(Nc1nc2cc(S(=O)(=O)NCCc3cccc(F)c3)ccc2n1CCCn1ccnc1)c1ccc(Cl)cc1` yielded an inhibition of 1.22%.
`Cc1cccc2nc(-c3ccc(-c4cccc(CN5CCN(CC6CCCN(C)C6)CC5)c4)s3)[nH]c12` (stereo not given) showed an inhibition of 7.18%.
In the case of `CCN(CC1CCN(CC2(O)CCOCC2)CC1)c1cc(C)nc(Nc2ccc(Cl)cc2)n1`, the inhibition is reported as -1.01%.
`Nc1nc(N)c2c(ccc3c2ccn3CCCCO)n1` showed an inhibition of 5.49%.
`O=C(Nc1ccc(Cl)cc1)Nc1cccc(CCNCc2ccccc2)c1` was tested, and the inhibition was 0.95%.
For `Cc1c(Cc2ccccc2Cl)cnc2nc(N)nc(N)c12`, the inhibition was 18.9%.
`N=C(NCCc1ccc(Cl)cc1)c1ccc(Cl)c(Cl)c1` showed an inhibition of 2%.
Molecule `CCCCCC(C)C(C)c1cc(OC(N)=O)c2c(c1)OC(C)(C)C=C2c1ccncc1` (stereo not given) has an inhibition of -3.81%.
For `O=C1OC2(CN1CC1CCN(Cc3ccc(O)cc3Cl)C1)c1ccccc1-c1ccccc12` (stereo not given), the inhibition was 0.5%.
For `C=CCOC(=O)N1CCC(CNCc2cccc(-c3ccc(-c4nc5cccc(C)c5[nH]4)s3)c2)C1` (stereo not given), the inhibition was -0.28%.
Work on `Cc1cc(N)c2cc(NC(=O)CCC(=O)Nc3ccc4nc(C)cc(N)c4c3)ccc2n1` yielded an inhibition of 5.9%.
`CC(C)CN1C(=O)C(c2ccc(F)c(F)c2)=C(O)C1c1ccccc1` (stereo not given) gave an inhibition of 1.97%.
`COc1ccc2ncc(F)c(CCN3CCC(NCc4cc(F)c5c(c4)OCCO5)CC3)c2n1` was tested, and the inhibition was 14.4%.
Work on `CN1C(C)(C)CC(NC(=O)c2ccc(-c3nc4cc(Cl)c(Cl)cc4[nH]3)cc2)CC1(C)C` yielded an inhibition of 2.52%.
For `CS(=O)(=O)NCCCNCc1cccc(-c2ccc(-c3nc4cc(C(F)(F)F)ccc4[nH]3)s2)c1`, the inhibition was 1.55%.
With `CC(C)CN(c1nc(C(=O)NNC(=O)[C@H](CC2CC2)NC(=O)c2cc3cc(OCCN4CCCCC4)ccc3o2)cs1)C1CC1` the inhibition was -3.13%.
Work on `N=C(Nc1nc(-c2ccccn2)cc2ccccc12)c1cccc(Cl)c1` yielded an inhibition of 50.7%.
Molecule `CS(=O)(=O)CCNCc1nc(-c2ccc3c(Nc4ccc(Oc5ccccn5)cc4)ccnc3c2)cs1` has an inhibition of 5.17%.
`C/C=C/COc1ccc(-c2c(C)[nH]c(C)c(Cl)c2=O)cc1` showed an inhibition of 4.66%.
For `COc1ccc(CC(Cc2ccc(OC)cc2)NCC(O)c2cccc(Cl)c2)cc1` (stereo not given), the inhibition was 2.03%.
Molecule `Cc1cccc2nc(-c3ccc(-c4cccc(NC(=O)c5cncn5C)c4)cc3)[nH]c12` has an inhibition of 5.73%.
With `O=C(Nc1ccc(Cn2ncc(N3CCCNCC3)c(Cl)c2=O)cc1)Nc1cc(Cl)cc(Cl)c1` the inhibition was 2.15%.
For `CCN(CC)CCNC(=O)c1ccc(NC(=O)c2cn(-c3ccccc3)nc2-c2cccs2)cc1`, the inhibition was 5.46%.
For `Cc1ccc(Nc2nc3cc(N(C)c4ccnc(Nc5cccc(CCS(C)(=O)=O)c5)n4)ccc3n2C)cc1`, the inhibition was 3.07%.
For `CS(=O)(=O)Cc1ccc(Nc2nccc(NC3CCN(c4nccc(C(F)(F)F)n4)CC3)n2)cc1`, the inhibition was 2.96%.
`CCN(CC)CC(O)c1cc(-c2ccc(OC)cc2)nc2cc(Cl)ccc12` (stereo not given) was tested, and the inhibition was 6.97%.
For `N#Cc1ccc(-c2ccc(C(=O)NCCCCN3CCC(c4cc(Br)c5c(c4OCC(N)=O)CCCC5)CC3)cc2)cc1`, the inhibition was 2.88%.
For `CCc1cn2c3c(cc(C(=O)N[C@@H](Cc4ccccc4)[C@H](O)CNCCOC)cc13)N(C)S(=O)(=O)CC2`, the inhibition was 5.11%.
With `O=C(Nc1ccc(-c2ccc(-c3nc4ccccc4[nH]3)s2)cc1)Nc1ccc(Cl)c(Cl)c1` the inhibition was 9.56%.
In the case of `CCCc1cc(OC)c(CC2c3cc(O)c(Cl)cc3CCN2C)cc1OC` (stereo not given), the inhibition is reported as 9.73%.
Molecule `CC(=O)Nc1cccc(C(=O)Nc2ccc(-c3cccc(-c4nc5cccc(C)c5[nH]4)c3)cc2)c1` has an inhibition of 0.48%.
`O=C(/C=C/c1ccc(Cl)c(Cl)c1)NCCCCCN1CCC(NC(=O)Nc2cccc(Cl)c2F)CC1` gave an inhibition of -0.8%.
Work on `OCC(CO)(CO)NCc1ccc2c3c(cccc13)-c1ccccc1-2` yielded an inhibition of 12.1%.
Work on `COc1cccc(CCc2nc3c(N4CCC(Cc5ccccc5)CC4)cccc3n2CC2CNCCO2)c1` (stereo not given) yielded an inhibition of 9.36%.
In the case of `COc1ccc2nccc(NCC3(O)CCN(CC(O)c4ccc5c(c4)NC(=O)CS5)CC3)c2n1` (stereo not given), the inhibition is reported as 3.39%.
`CN(c1ccc(NC(=O)Nc2cc(C(C)(C)C)on2)cc1)c1ccnc(NCCOC(=O)Nc2cc(C(C)(C)C)on2)n1` was tested, and the inhibition was 10.6%.
